CHX counter = affects cycloheximide protein synthesis inhibition readout, counter-screen; cell reporter, cycloheximide protein synthesis inhibition counterscreen; max response, %; actives 12% (n = 300,000); AID 2314; in the data active = max response mostly above about 13%, no sharp cut-off; inactive = mostly below about 14%; note: read at 38.3 µM for the half of the compounds with a filed dose
HCV inhibitor = blocks hepatitis C virus. Huh7.5.1 HCVcc-Cre infection, luciferase reporter, 44 h. Potency, µM (doses to about 41.8 µM), most hits filed as inhibitors. actives 3.4% (n = 340,000)
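Whole-lifecycle infectious HCVcc-Cre system; cells 1,000/well, compound then virus (~0.5 moi) added 4 h after plating, 44 h culture. Luciferase read 15 sec following 15 min substrate incubation, room temp.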
HCMV inh = blocks human cytomegalovirus replication; HFF cells, HCMV-luciferase reporter, 72 h; stronger effect = lower value; activity change, negative = inhibition, % at 57.5 µM; actives 4.5% (n = 410,000); AID 1259415; in the data active = activity change below about -60%; inconclusive = no clear call, values can overlap the other calls; inactive = above about -39%
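Inhibition of viral replication was scored as loss of reporter luminescence in HFFs infected with HCMV-luciferase (MOI 1 PFU/cell) for 72 h; compounds tested at 2 doses, normalized to buffer and Salinomycin controls.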
Shiga inhibitor = blocks Shiga toxin action in Vero cells | AID 2315 | actives 9.2% (n = 290,000) | Vero cells, Shiga toxin protein synthesis inhibition reporter | inhibition, % at 38.7 µM; in the data active = inhibition mostly above about 28%, no sharp cut-off; inactive = mostly below about 43%
Pf growth 48h = inhibits P. falciparum growth in the first generation, 48 h; AID 504832; Potency, µM (series often up to 28.7 µM), hits mostly inhibitors; actives 5.9% (n = 310,000); P. falciparum luciferase growth in erythrocytes, 48 h
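Firefly luciferase activity from engineered P. falciparum reports growth; inhibitors lower the luminescent signal. Cultures contained 2% hematocrit erythrocytes at 0.1% final parasitemia.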
Pf growth 96h = P. falciparum growth inhibition at 96 hours | P. falciparum luciferase reporter growth, 96 h | Potency, µM (highest dose often 28.7 µM), hits mostly inhibitors | actives 6.9% (n = 320,000)
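Compounds incubated with erythrocytes infected by luciferase-expressing P. falciparum (2% hematocrit, 0.05% parasitemia final) for 96 hours, 37 C in 5% CO2. Growth inhibition scored as decreased luciferase luminescence.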
Hits are given with their value; 0 = inactive; ? = inconclusive; - = not tested or not shown; [ ] = another dose, or the depositor's remark. Shown are actives, neighbours in structure and some others; about 21% of the full set was active somewhere. Unless noted, calls come from the whole dose curve; as a rule, active = well fitted inhibition curve with a large enough effect; inconclusive = small, poorly fitted or top-dose-only effect, or another doubt; inactive = no such curve, though single readings can be large or run the other way.

SMILES	CHX counter	HCV inhibitor	HCMV inh	Shiga inhibitor	Pf growth 48h	Pf growth 96h
COc1ccc(-c2cc(C(=O)N3CCC4(CC3)OCCO4)c3ccccc3n2)cc1	24.9	0	0	0	0	0
CN1CC2=Cc3ccccc3OC23Oc2ccccc2C=C3C1	0	0	-80.1	0	9.28µM	11.7µM
COc1ccc(S(=O)(=O)Nc2cc3c4c(oc3c3ccccc23)CC(C)(C)CC4=O)cc1	0	?	0	0	?	?
COc1ccc(C(=O)N[C@H](C(=O)Nc2nc3ccccc3[nH]2)C(C)C)cc1	37	7.1µM	-86	76	0	0
C/C(=N\NC(=O)c1nc2ccccn2c1C)c1cccc([N+](=O)[O-])c1	0	?	0	0	?	0[5.75 µM]
COc1ccc(Nc2nc(N)nc(CN3CCN(c4ccccn4)CC3)n2)cc1	0	0	0	0	0	0
COc1ccc(-c2noc(COc3cc(C)c(Br)c(C)c3)n2)cc1OC	-	-	0	-	-	-
CC1(C)Cc2nc3sc(C(=O)NCCO)c(N)c3cc2CO1	19.5	0	0	51.3	0	0
Clc1ccc2nc(CSc3ncn[nH]3)cn2c1	15	0	0	0	0	0
O=C(O)/C=C/C(=O)c1ccc2c(c1)CCc1ccccc1-2	-	13µM	-61	-	0	0
CCOc1ccccc1NC(=O)CCc1c(C)nc2c(c(C)nn2-c2ccccc2)c1C	-	-	0	-	-	-
Cc1ccc(NC(=O)c2ccc3c(c2)N(CC(=O)N2CCCCC2)C(=O)C(C)(C)O3)cc1	0	5.62µM	0	0	?	?
COc1ccc([N+](=O)[O-])cc1/C=N/NC(=O)CNC(=O)C(c1ccccc1)c1ccccc1	0	?	0	0	0	0
COc1ccc(NC(=S)NC(C)C(c2ccccc2)N2CCOCC2)cc1 (centres undefined)	0	0	0	0	?	14.7µM
Cn1c(=O)[nH]c(=O)c2c1nc(NCc1ccccc1)n2Cc1ccc(F)cc1	0	0	0	0	0	0
O=C(O)CC(CNS(=O)(=O)c1ccccc1)c1ccccc1 (centres undefined)	0	?	-75	0	0	10µM
COc1ccc(S(=O)(=O)CC(=O)c2cc3cc(Br)ccc3oc2=O)cc1	0	0	0	0	0	0
CC1CCCCN1Cc1ccc(-c2nn[nH]n2)cc1 (centres undefined)	0	0	0	0	0	?
Cc1cc(C(=O)COc2ncnc3sccc23)c(C)n1C1CC1	49	0	0	92	0	-
C=CCCn1c(Cl)c(C#N)sc1=O	0	-	-	0	-	-
CCc1ccc(CNC(=O)c2sc3ncccc3c2-n2c(C)ccc2C)cc1	-	-	0	-	-	-
CCCC[C@]12Cc3cc(C#N)ccc3C(O1)c1c(cc(C)n(Cc3ccccc3)c1=O)O2	0	-	-	0	?	?
CS(=O)(=O)c1ccc(Cl)c(NC(=O)C2CCCCN2S(=O)(=O)c2ccccc2)c1 (centres undefined)	-	0	0	-	?	?
Cc1csc(SCC(=O)N2CCCC2)n1	0	0	-71.1	0	0	0
CCOC(=O)C1CCCN(c2c(Nc3cccc(C)c3)c(=O)c2=O)C1 (centres undefined)	0	0	0	0	-	8.3µM
SMILES	CHX counter	HCV inhibitor	HCMV inh	Shiga inhibitor	Pf growth 48h	Pf growth 96h
Cc1ccc(OCCN(C)C(=O)c2cc(COc3ccc(F)cc3F)on2)cc1	12.6	-	0	0	0	0
Cc1ccc(-c2nc3cc(Cl)ccc3o2)cc1	46	?	0	123	0	-
Cc1cc(/C=C2\SC(N)=NC2=O)c(C)n1-c1ccccc1	36	0	0	0	0	0
Cc1ccc(-c2nc3cc(NC(=O)C(C)C)ccc3o2)cc1C	83	?	0	95	0	0
Cc1nn(-c2ccccc2)c2c1C(c1ccc(O)c(O)c1)N1C(=N2)C(Nc2ccccc2)=Nc2ccccc21 (centres undefined)	0	0	0	0	10µM	10µM
O=[N+]([O-])c1ccc(NNC(=S)Nc2ccccc2)cc1	37.1	11.2µM	-	97.3	0	-
Cc1ccc(NC(=O)c2ccc([N+](=O)[O-])cc2)cc1S(=O)(=O)N(C)C	40	?	?	68	0	0
O=C1CSC(c2cn(-c3ccccc3)nc2-c2ccccc2)N1Cc1ccco1 (centres undefined)	19.3	?	0	0	13.1µM	2.94µM
CN(c1ccccc1)S(=O)(=O)c1cc(C(=O)Nc2ccccc2N2CCOCC2)ccc1Cl	-	?	0	-	-	-
O=C(CCNS(=O)(=O)c1ccc(Cl)cc1)N1CCN(Cc2ccccc2)CC1	0	0	0	0	0	0
Cn1cc(CN2CCC(Oc3ccc(C(=O)N4CCCCC4)cc3)CC2)cn1	0	0	0	0	0	0
COc1ccc(NC(=O)C(CC(C)C)NC(=O)C2CCC(C)CC2)c(OC)c1 (centres undefined)	0	0	0	0	?	0
O=C(c1cc(-c2ccccc2Cl)nc2ccccc12)N1CCOCC1	0	-	0	0	0	0.37µM
Cc1[nH]nc(Nc2ccccc2)c1[N+](=O)[O-]	31	0	0	0	0	?
NC(=O)c1cc(-c2ccccc2)nc(N2CCCCCC2)n1	0	0	0	0	0	13µM
Cn1nc(C(=O)NCCCN2CCCCC2)c2c1-c1ccccc1SC2	0	?	0	0	0	?
CCCOc1ccccc1NC(=O)/C=C/c1ccc(OC)c(S(=O)(=O)N2CCOCC2)c1	-	-	0	-	-	-
O=C(CN1CCc2ccccc2C1)Nc1ccccc1F	0	0	0	0	0	0
CS(=O)(=O)N(CC(=O)NCCSCc1ccccc1)c1ccccc1Br	0	0	0	0	0	7.38µM
CCC(=O)NC(=S)Nc1cccc(Cl)c1N1CCCCC1	0	?	?	0	12µM	7.4µM
COc1ccccc1-c1nnc(SCC(=O)Nc2ccc3[nH]c(=O)[nH]c3c2)n1N	-	0	0	-	0	0
COC(=O)c1cc(OC)c(OC)cc1NC(=O)CN1C(=O)c2ccccc2C1=O	0	0	0	0	-	0
COc1cccc(CNC(=O)c2cc(C3CC3)nc3c2cnn3C(C)C)c1	-	?	0	-	4.65µM	3.29µM
CCOC(=O)Cn1c(=O)cc(C)c2c(C)nn(-c3cccc(F)c3)c21	-	-	0	-	-	-
COc1cccc(NC(=O)CN(C)C(=O)c2ccc(NC3CC3)c([N+](=O)[O-])c2)c1	-	0	0	-	?	?
Cc1cc(C)c(NC(=O)Cn2nnc(C(=O)Nc3ccc(F)cc3F)c2N)c(C)c1	0	0	0	0	0	2.62µM
CC(C)c1ccc(C2c3c(-c4ccccc4O)n[nH]c3C(=O)N2Cc2ccncc2)cc1 (centres undefined)	-	-	-79	-	-	-
